Only some compounds are listed: those with a hit (about 0.99% of all), similar ones and a draw of the others.
RECQ1 inh: blocks DNA unwinding by human RECQ1; RECQ1 DNA unwinding, red fluorescence kinetic read; AID 2549; Potency, µM (titrated, usually from 57.3 µM), without a hit: at the top dose activity, negative = inhibition, most hits filed as inhibitors; hit rate 0.54% among 240,000;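 also: plate controls were vehicle for no effect and no enzyme for full effect; nearly all actives have a fitted effect of over 30% in size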
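RECQ1T1 50 nM; forked duplex (20 bp + 30-nt ss tails) 200 nM, ATP 2 mM final; pH 8.0, 2 mM MgCl2, 2.5 ug/ml poly(dI-dC); 15 min compound preincubation; discontinuous kinetic read over 2 h at RT.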
WRN inhibitor: blocks human WRN helicase. WRN helicase unwinding, fluorescent forked duplex, kinetic. Potency, µM (series often up to 114 µM), without a hit: at the top dose activity change, negative = inhibition, hits mostly inhibitors. hit rate 0.46% among 360,000; also: nearly all actives have a fitted effect of over 55% in size
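Enzyme (20 nM final) and test compound sit together 15 min at room temperature before substrate addition. Substrate is a single-forked duplex oligonucleotide (100 nM) labelled with fluorophore and quencher, with 2 mM ATP; helicase unwinding raises red fluorescence, read kinetically.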
L3MBTL1 block: blocks human L3MBTL1; Q9Y468; AlphaScreen L3MBTL1–H3K9me1 peptide binding; Potency, µM (titrated, usually from 57.1 µM), for the others: at the highest dose activity, negative = inhibition, actives largely listed as inhibitors; hit rate 0.66% among 230,000; also: nearly all actives have a fitted effect of over 60% in size
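L3MBTL1 50 nM + b-AHA-H3(1-15)K9me1 75 nM, 30 min RT; compound added, 30 min RT; streptavidin donor/Ni-chelate acceptor beads 10 ug/mL each final, 30 min RT dark; AlphaScreen read.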
BLM helicase inh: inhibitors of human Bloom syndrome helicase BLM; P54132; recombinant BLM DNA unwinding, fluorescence dequenching; Potency, µM (titrated, usually from 56.1 µM), without a hit: at the top dose activity change, negative = inhibition, usual class: inhibitors; hit rate 0.2% among 350,000;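 also: plate controls were vehicle for no effect and no enzyme for full effect; nearly all actives have a fitted effect of over 35% in size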
FEN1 inhibitor: human FEN1 inhibition; hit rate 0.35% among 390,000; P39748; Recombinant FEN1 flap cleavage, fluorescence, 15 min; Potency, µM (highest dose often 114 µM), for the others: at the highest dose activity change, negative = inhibition, actives largely listed as inhibitors; also: nearly all actives have a fitted effect of over 65% in size
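Potency values derive from four-parameter Hill fits of normalized qHTS data. The reaction used 10 nM FEN1 preincubated 15 min at room temperature with compound, then 50 nM DNA substrate, read at 0 and 15 min.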
* marks the source's active call; other numbers are inactive results; i = inactive; ? = inconclusive; . = not tested or not shown; [ ] = another dose, or the depositor's remark. Calls follow the shape of the dose curve; as a rule, active = well fitted curve in the direction sought with a large enough effect; inconclusive = small, poorly fitted or top-dose-only effect, or another doubt; inactive = no such curve, though single readings can be large; an effect the other way counts as inactive or inconclusive. Unless noted, % is scaled to controls: 0 for no effect and ±100 for the full control effect; potency is read from the fitted curve at half-maximal effect.

SMILES | RECQ1 inh | WRN inhibitor | L3MBTL1 block | BLM helicase inh | FEN1 inhibitor
CCNc1cc(O)ccc1C | 28.2µM* | -29.9% | -4.7% | . | -21.7%
O=C(O)c1ccc(COc2ccc3ccccc3c2/C=C2/NC(=O)N(Cc3ccc(F)cc3)C2=O)cc1 | i | 79.4µM* | ? | ? | ?
Cc1cc(C)cc(-n2cccc2/C=C2/C(=N)N3C(=NC2=O)SN=C3S(C)(=O)=O)c1 | 31.6µM* | -10.6%[11.6 µM] | . | 31.6µM* | -6.0%
CCc1cccc(C)c1NC(=O)C1CCN(S(=O)(=O)c2cccc3nonc23)CC1 | . | . | . | -4.5% | 89.1µM*
COc1cc([N+](=O)[O-])cc(/C=N/NC(=O)c2cccnc2)c1O | -9.7% | -13.3% | 14.1µM* | -12.3% | -17.3%
CSC1=N/C(=C\c2ccc(Br)o2)C(=O)S1 | ? | ? | ? | -2.3% | -27.8%
Cc1cc(C=O)c(C)n1-c1ccc(Cl)c(C(=O)O)c1 | 28.2µM* | ? | 3.98µM* | -2.8% | ?
COC(=O)[C@H](CC(C)C)NC(=O)Nc1ccc(F)cc1 | -3.7% | 8.4% | 9.5% | 0.2% | -4.0%
Cc1cccc2c1NC(=O)C2=O | . | 28.2µM* | . | . | ?
O=C(/C=C1\NC2(CCCC2)Cc2ccccc21)C(=O)N/N=C/c1ccc(O)c(O)c1 | 0.9% | ? | 14.1µM* | -1.4% | -31.1%
Cc1ccc2c(c1C)NC(C(=O)O)C1CC=CC21 (centres undefined) | 5.01µM* | 39.8µM* | 5.01µM* | 17.8µM* | 56.2µM*
Cc1cc(C)n2c(Nc3ccc4c(c3)OCCO4)c(-c3ccc(F)cc3)nc2n1 | . | -10.2% | . | . | .
O=C(O)c1ccccc1NS(=O)(=O)c1ccc(NN=Cc2ccc(F)cc2)c([N+](=O)[O-])c1 | . | ? | -28.0% | . | -22.6%
COc1ccc(Cl)cc1NC(=O)CN(C)S(=O)(=O)c1cccs1 | . | 8.3%[57.1 µM] | . | -4.0% | 12.1%
CCOC(=O)c1sc2nc(N3CCOCC3)c3c(c2c1N)CC(C)(C)N(C)C3 | -3.5% | -0.9% | -1.8% | 1.4% | -8.8%
CCC(C)NC(=O)Cn1cc2c(n1)CCC(C)C2 (centres undefined) | -6.9% | 3.0% | . | -0.5% | -0.7%
Cc1cc2c(SCC(=O)Nc3cccc(O)c3)ncnc2s1 | . | ? | . | . | 44.7µM*
CS(=O)(=O)C1=NSC2=NC(=O)/C(=C\c3cccn3-c3ccccc3Cl)C(=N)N21 | 25.1µM* | -10.4%[11.6 µM] | -3.8% | -28.6% | ?
COc1cc2c(NC3CCN(C(C)C)CC3)nc(N3CCCN(C)CC3)nc2cc1OCCCN1CCCC1 | . | . | . | . | 22.4µM*
Cc1nn(-c2ccc(Cl)cc2)c(=O)c2ccccc12 | i | -2.1% | 14.4% | -3.9% | -7.8%
O=C(CCN1C(=O)/C(=C/c2ccc(Cl)cc2)SC1=S)Nc1ccc(C(=O)O)cc1 | . | -4.5% | . | -1.4% | -2.8%
CN(C)c1ccc(-c2ccc3ncnc(N(C)Cc4ccco4)c3c2)cc1 | 12.2% | . | . | 1.5% | .
COCCC(=O)N1CCC(Oc2ccc(C(=O)N3CCCC(OC)C3)cc2)CC1 (centres undefined) | . | -9.4% | . | 2.7% | 16.5%
O=C(N/N=C/c1cc(Br)cc(Br)c1O)c1ccncc1 | i | -11.4% | 25.1µM* | -8.1% | 13.7%
CCCCN(CC)CCCNC(=O)Cn1ncc2c3ccccc3n(Cc3ccccc3F)c2c1=O | . | . | . | 1.4% | 15.2%
SMILES | RECQ1 inh | WRN inhibitor | L3MBTL1 block | BLM helicase inh | FEN1 inhibitor
O=C1NC(=S)S/C1=C\c1coc2ccccc2c1=O | 20µM* | -21.6% | 1.6% | -2.7% | -6.4%
CC[n+]1c(/C=C/c2ccc(N(C)C)cc2)ccc2ccccc21 | 6.8% | ? | ? | ? | 50.1µM*
O=C1/C(=C\c2cc(Cl)c(O)c(Cl)c2)SC(=S)N1Cc1ccccc1 | . | 11.2µM* | . | ? | 50.1µM*
NNc1nc2sc3c(c2c(=O)n1Cc1ccccc1)CCC3 | -3.4% | -15.4%[11.6 µM] | -30.0% | -12.3% | -1.3%
O=C(O)CCN1C(=O)/C(=C/c2cn(-c3ccccc3)nc2-c2cccs2)SC1=S | 9.1% | -22.5%[11.6 µM] | -0.3% | -5.8% | ?
COc1cc([N+](=O)[O-])cc(/C=N/NC(=O)C(O)(c2ccccc2)c2ccccc2)c1O | . | -10.3% | -6.5% | -6.1% | -4.1%
Nc1c(S(=O)(=O)O)cc(Nc2ccc(Nc3nc(Cl)nc(Nc4ccc(S(=O)(=O)O)cc4)n3)c(S(=O)(=O)O)c2)c2c1C(=O)c1ccccc1C2=O | 0.891µM* | . | . | . | 2µM*
Cc1ccc(Cl)cc1Nc1nc(N2CCOCC2)nc(N2CCOCC2)n1 | . | 4.8% | . | -3.7% | -7.7%

Bioassay records from PubChem.
